# From PubChem BioAssay (Tox21)
# Inconclusive results are not listed. Values without a mark were called inactive. Activity calls are given as the source filed them. Calls follow the shape of the dose curve; as a rule, active = well fitted inhibition curve with a large enough effect in the repeat runs; inconclusive = weak or mixed curves; inactive = no such curve, though single readings can be large or run the other way.
# Target: Cytochrome P450 2C19 (Homo sapiens) (UniProt P33261)
# Assay: Cytochrome P450 Family 2 Subfamily C Member 19 (CYP2C19) small molecule antagonists: luciferase reporter qHTS assay (AID 1671197); also: nearly all actives have a fitted effect of over 65% in size
# Conditions: P450-Glo CYP2C19 enzyme, luciferin luminescence, 1 h; series mostly up to 115 µM; activity change, negative = inhibition: at the top concentration
# Excerpt: National Center for Advancing Translational Sciences [NCATS]
# U.S. Environmental Protection Agency [EPA]
# National Institutes of Environmental Health Sciences [NIEHS]
# National Toxicology Program [NTP]
# U.S. Food and Drug Administration [FDA]
# Cytochrome P450 (CYP) enzymes are membrane-bound hemeproteins that play a key role in metabolism of drugs and xenobiotics. Evaluation of the effect of chemicals on CYP isozymes is useful to minimize the adverse drug reactions and toxicities in drug development process. Tox21 chemicals were tested for their effect on CYP enzyme activities by using P450-Glo (TM) screening systems (Promega Corporation, Madison, WI). These systems provide a luminescent method containing proluciferin substrates and are converted to luciferin products by CYP isozymes. The luciferin products formed are detected with a luciferin detection reagent, and the amount of light produced is proportional to CYP activity. P450-Glo (TM) CYP2C19 screening system (Catalog. No. V9880) was used to detect the compounds that interfere in CYP2C19 activity. The positive control compound used for CYP2C19 assay is ketoconazole (Sigma-Aldrich, St. Louis, MO).
# Tox21 Assay Protocol Summary:
# Two ul of enzyme-substrate mix was dispensed into medium binding white/solid 1536-well plates (Greiner Bio-One North America Inc., Monroe, NC) using a BioRaptr Flying Reagent Dispenser (FRD, Beckman Coulter, Brea, CA). Compounds dissolved in DMSO and positive control (ketoconazole) were transferred to the assay plates at 23 nl using a Pintool station (Wako, San Diego, CA). The assay plates were incubated at room temperature for 10 min. Then 2 ul of NADPH regeneration solution was added to each well of the assay plates using an FRD and incubated at 37C for 1 h. The reaction was stopped by adding 4 ul of detection reagent using an FRD and after 20 min incubation at room temperature the luminescence signal was measured using a ViewLux plate reader (Perkin Elmer, Shelton, CT). Data were expressed as relative luminescence units.
# % is scaled to controls: 0 for no effect and ±100 for the full control effect; potency is read from the fitted curve at half-maximal effect.
# Chain of Cytochrome P450 2C19 (Homo sapiens) (P33261 whole entry, looked up): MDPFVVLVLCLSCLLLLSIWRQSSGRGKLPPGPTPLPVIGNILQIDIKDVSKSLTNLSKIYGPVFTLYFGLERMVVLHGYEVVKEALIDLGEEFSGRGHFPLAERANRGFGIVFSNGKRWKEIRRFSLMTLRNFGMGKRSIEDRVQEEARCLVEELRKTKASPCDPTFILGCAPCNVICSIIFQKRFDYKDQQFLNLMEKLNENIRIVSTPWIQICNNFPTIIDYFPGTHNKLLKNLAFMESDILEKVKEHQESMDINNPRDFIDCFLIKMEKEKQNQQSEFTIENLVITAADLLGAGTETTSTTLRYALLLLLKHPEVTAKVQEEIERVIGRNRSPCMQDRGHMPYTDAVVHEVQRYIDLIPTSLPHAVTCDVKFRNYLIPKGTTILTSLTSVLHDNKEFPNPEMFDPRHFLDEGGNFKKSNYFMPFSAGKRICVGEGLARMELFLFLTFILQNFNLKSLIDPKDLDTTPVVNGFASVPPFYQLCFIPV
Structure (SMILES),"activity change, negative = inhibition",Potency
BrCC(Br)(Br)Br,-4.79%,–
O=S1(=O)OCC2C(CO1)C1(Cl)C(Cl)=C(Cl)C2(Cl)C1(Cl)Cl (stereo not given),–,1.59 µM (active)
CC(Cc1ccccc1)N(C)Cc1ccco1 (stereo not given),–,7.76 µM (active)
[Cl][Hg][c]1ccccc1,–,5.03 µM (active)
CCOP(=O)(OCC)Oc1nc(Cl)c(Cl)cc1Cl,–,3.15 µM (active)
O=C(O)CCCCCCNC1c2ccccc2CCc2ccccc21,1.86% [at 52.9 µM],–
ClC1=C(Cl)[C@]2(Cl)[C@@H]3[C@H]4C[C@H]([C@@H]5O[C@H]45)[C@@H]3[C@@]1(Cl)C2(Cl)Cl,–,63.3 µM (active)
CC#C[C@]1(O)CC[C@H]2[C@@H]3C[C@H](C)C4=CC(=O)CC[C@]4(C)[C@H]3CC[C@@]21C,–,9.77 µM (active)
CC(O)C(=O)[O][Hg][c]1ccccc1 (stereo not given),–,6.33 µM (active)
N#CSCc1ccccc1,–,71.3 µM (active)
CN1C2CCC(C)(C)C1CC(OC(=O)C(O)(c1cccs1)c1cccs1)C2 (stereo not given),3.45% [at 52.9 µM],–
COc1ccc2c(c1OC)C(=O)O[C@@H]2[C@H]1c2cc3c(cc2CCN1C)OCO3,–,3.95 µM (active)
CCC1(CC)C(=O)N=C(O)NC1=O,-9.08%,–
Cc1ccccc1OP(=O)(Oc1ccccc1C)Oc1ccccc1C,–,1.6 µM (active)
CC(Cl)CCl (stereo not given),–,70.8 µM (active)
Nc1ccc(N=Nc2ccccc2)cc1,–,12.6 µM (active)
CNC(=O)O/N=C(\C)C(C)S(C)(=O)=O (stereo not given),7.98% [at 1.09 mM],–
Cc1cc2c3c(c1)C(c1ccccc1)=N[C@@H](NC(=O)c1ccncc1)C(=O)N3CC2,–,25.2 µM (active)
CCCN,-15.1%,–
CC(C)Br,–,35.7 µM (active)

Structure (SMILES),"activity change, negative = inhibition",Potency
Oc1ccc([C@H]2CNCc3c2ccc(O)c3O)cc1O,–,38.9 µM (active)
O=C(NC(=O)c1ccccc1Cl)Nc1ccc(OC(F)(F)F)cc1,-6.35%,–
O=[N+]([O-])C(Br)Br,14.4%,–
CCNc1nc(NC(C)C(C)C)nc(SC)n1 (stereo not given),–,39.9 µM (active)
CCN1CCC2(CC1)COc1cc3c(cc12)N(C(=O)c1ccc(-c2ccc(-c4nnc(C)o4)cc2C)cc1)CC3,–,23.2 µM (active)
C[C@]12Cc3cn[nH]c3C[C@@H]1CC[C@@H]1[C@@H]2CC[C@@]2(C)[C@H]1CC[C@]2(C)O,–,0.776 µM (active)
CC(Cc1ccc(O)cc1)NCC(O)c1cc(O)cc(O)c1 (stereo not given),0.667% [at 52.9 µM],–
Cc1cc(C2CC2)nc(Nc2ccccc2)n1,–,39.9 µM (active)
CC(C)C(Br)C(=O)NC(N)=O (stereo not given),22% [at 52.9 µM],–
CN1C(=O)[C@@H](NC(=O)c2cc3ccccc3[nH]2)N=C(c2ccccc2)c2ccccc21,0.572% [at 52.9 µM],–
COP(=S)(OC)Oc1nc(Cl)c(Cl)cc1Cl,–,79.6 µM (active)
Cc1ccn2nc(S(=O)(=O)Nc3c(F)cccc3F)nc2n1,-16.9%,–
c1cc[n+]2c(c1)-c1cccc[n+]1CC2,–,9.77 µM (active)
C=CC(=C)C,13.9%,–
FC(F)C(F)(F)OCC(Cn1cncn1)c1ccc(Cl)cc1Cl (stereo not given),–,0.0199 µM (active)
Nc1c(Cl)c(Cl)c(Cl)c(Cl)c1Cl,-25.6%,–
COc1ccc2[nH]cc(CCN(C(C)C)C(C)C)c2c1,-16.1%,–
CN(C)c1ccc(N)cc1,–,7.78 µM (active)
N#CC(C#N)=NNc1cccc(Cl)c1,–,79.6 µM (active)
CCCCC(CC)COC(=O)c1ccccc1C(=O)OCC(CC)CCCC (stereo not given),–,14.2 µM (active)
